According to ChEMBL document CHEMBL3988442, “University of Dundee, Small-Polar-MMV Screening Library” (2021):

These molecules were tested against AMP-activated protein kinase, AMPK (Homo sapiens) (UniProt P54646+O43741+P54619+Q9UGJ0+Q9Y478+Q13131+Q9UGI9) (assay: AMP-dependent Kinase enzyme assay. An in vitro enzyme assay that detects ADP turnover that is directly proportional to AMPK activity. This uses naive AMPK that is activated during the assay with MK-8722). Details: 30 µM.
Type: functional
Set-up: scale not given: direction of the effect not stated beside the values

Row | Structure (SMILES) | Percent Effect
1 | CCN(CC)c1ncccc1CNCc1ccc(Cl)s1 | -3.79%
2 | Cc1ccc(C)c(CC(=O)NC2CCC(N3C(=O)CCC3=O)CC2)c1 (stereo not given) | -3.29%
3 | Cc1ccccc1S(=O)(=O)Cc1nsc(N(C)C)n1 | -0.34%
4 | FC(F)(F)c1cc(C2CCCN(Cc3ccncc3)C2)n[nH]1 (stereo not given) | 3.39%
5 | CCCn1nc(C)c(CN2CC3(CCOC3)CCC2=O)c1C (stereo not given) | 1.7%
6 | Cc1cc(Cl)c(C)c(S(=O)(=O)N2CCN(Cc3ccccn3)CC2)c1Cl | 1.09%
7 | CC(C)n1ccc(C(=O)OCC2CC(=O)N(Cc3ccccc3)C2)n1 (stereo not given) | 7.89%
8 | CCNc1ncc(C(=O)NCc2csc(-c3cnccn3)n2)cn1 | -2.88%
9 | Cc1nn(C)cc1NC(=O)CN1CCN(C2CCCC2)C(=O)C1 | 16.5%
10 | Cc1ccc(-c2noc(C3CCN3C(=O)c3ccn(C)n3)n2)s1 (stereo not given) | 12%
11 | CN1CCN([C@H]2CCN(C(=O)c3nn(C)cc3Cl)C[C@H]2CCCO)CC1 | 4.08%
12 | CS(=O)(=O)NCC1Cc2ccccc2O1 (stereo not given) | -1.87%
13 | Cc1ccccc1SCC(=O)NC1CCC(O)CC1 (stereo not given) | 0.736%
14 | COc1ccc(C(=O)NCC2CCCN(C3CCOCC3)C2)c(O)c1 (stereo not given) | 14.3%
15 | CN(Cc1cnccn1)c1cncc(Br)c1 | 3.25%
16 | Cc1sc(C(=O)NS(C)(=O)=O)cc1-c1ccc(F)cc1 | -4.08%
17 | O=C1NCCCN1Cc1nc(-c2ccc(N3CCCCC3)cc2)no1 | 3.5%
18 | COc1nsc2nc(C3CCCN3c3ncccn3)ccc12 (stereo not given) | 13.7%
19 | O=C(c1cccnc1)N1CCC(Oc2cccc(C(F)(F)F)c2)CC1 | -1.51%
20 | Cc1cc(N(C)CC2COc3ccccc3O2)nc(N)n1 (stereo not given) | 2.34%

Row | Structure (SMILES) | Percent Effect
21 | COc1ccccc1CN(Cc1nc(Cc2ccccc2)no1)C1CC1 | 12.8%
22 | COCc1ccccc1C(=O)OCc1noc(C)n1 | 6.88%
23 | CC(C)n1cc(CN(Cc2ccsc2)CC2CCCO2)cn1 (stereo not given) | 5.12%
24 | CC(C)COc1cncc(N(C)C2CCN(c3ncccn3)CC2)n1 | 7.4%
25 | Cc1nn(C)c(C)c1C1CCCN1C(=O)c1cc(C(N)=O)cs1 (stereo not given) | -0.756%
26 | CC(CN1CCOCC1)NC(=O)N1CCN(S(C)(=O)=O)CC1 (stereo not given) | 8.74%
27 | CCNC(=O)CN1CCc2c(Br)ccc(F)c2C1 | -1.06%
28 | Cn1cc(-c2cc(C(=O)N3CCOCC3)c3ccc(F)cc3n2)cn1 | 18.9%
29 | O=C1CN(c2ccc(C(=O)N3CCc4ccccc43)cn2)CCN1 | 5.07%
30 | CCOCC(=O)N1CCC(C)(c2nccs2)CC1 | 6.62%
31 | N#Cc1cc(S(N)(=O)=O)ccc1N1CCN(c2ccccc2)CC1 | 10.8%
32 | Cc1cc(CNC(=O)NCCC(=O)N2CCCc3ccccc32)no1 | -5.1%
33 | O=C(Cc1ccccc1O)NC1CCCN(c2ccccc2F)C1=O (stereo not given) | 8.51%
34 | CCN(C(=O)CS(=O)(=O)c1cc(OC)c(OC)cc1C)C1CC1 | 19.2%
35 | Cc1nc2n(n1)CC(NCc1ccc(Cl)c3cccnc13)CC2 (stereo not given) | 9%
36 | CC(=O)NCCc1cc2nc(-c3ccncc3)ccn2n1 | 17.4%
37 | CN(CCCc1cnn(C)c1)Cc1cc2n(n1)CCNC2 | -4.86%
38 | NC(=O)CNC(=O)c1cc(Cn2cnc3ccccc32)[nH]n1 | -3.37%
39 | Cc1cc(C2CCCN(Cc3nnc(Cc4ccccc4)o3)C2)n[nH]1 (stereo not given) | 18%
40 | CCOc1ccc(Oc2cc(CN)ccn2)cc1 | -43.1%
